Measured values reported in PubChem BioAssay (NCI).
This is part of a sample that, as a whole, favours compounds with a hit. Of some 79,000 tested, about 15% had one in any assay. Values without a mark were called inactive. Active and inactive are the calls of the source. No stated cut-off is given here; in the data, active means growth inhibition above about 70%; inactive means the rest.

Test: NCI Yeast Anticancer Drug Screen. Data for the rad50 strain (AID 155);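 further: 0% = growth of vehicle-only cultures of the same strain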
Settings: S. cerevisiae rad50 strain growth inhibition; at 5.0 µM (retest, dose inferred, filed as 0.5); stronger effect = higher value
Outline: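 Relative growth inhibition (compound vs vehicle) was measured in yeast with a defined repair-gene alteration.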

SMILES | growth inhibition
CC(=O)Sc1ccc(Br)cc1 | 0%
CC(C)OCc1cccc2ccnc(COC(C)C)c12 | -20%
Nc1ccc2c(c1)C(=O)c1ccccc1-2 | 9%
O=C1Nc2ccc([N+](=O)[O-])c3c([N+](=O)[O-])ccc1c23 | 4%
Cc1ccc(NC(=O)Oc2ccc(C(C)(C)C)cc2Br)cc1NC(=O)Oc1ccc(C(C)(C)C)cc1Br | 8%
O=C1C(Cl)=C(Nc2ccc(S(=O)(=O)O)cc2)C(=O)c2ccccc21 | 23%
N/C(=N\OC(=O)Nc1ccccc1)c1ccccc1 | 7%
O=C1c2ccccc2C(=O)c2cc(N3C(=O)C=CC3=O)ccc21 | 54%
CCCCN=C(c1ccc(O)cc1)c1ccc(OC)cc1O | -4%
Cc1ccc(S(=O)(=O)c2cc(O)c(O)c3ccc(Br)cc23)cc1 | 13%
CC(C)(C)NC(=S)N/N=C/c1cc(Cl)cc(Cl)c1O | 65%
Oc1ccc2c(c1)OCC1c3ccccc3OC21 (stereo not given) | 24%
OCCSC(=S)Nc1ccc(Cl)c(Cl)c1 | 47%
CCCC[N-]CC(O)C[NH-].O=C(O)CC(=O)O.[Pt+2] (stereo not given) | 2%
N=C(N)c1cccc(-c2ccc(-c3ccccc3)o2)c1 | -3%
C#CC(CC(C)C)(CC(C)C)OC(=O)Nc1ccccc1 | 5%
CCCCOc1ccc(-c2c(COC(=O)NC)c(COC(=O)NC)c(C)n2C)cc1 | 23%
O=C(Nc1cccc2ccccc12)OCCCCCCl | -2%
C=CCOc1ccc(/C=N/NC(N)=S)cc1 | 10%
Fc1ccc2[nH]ccc2c1 | 9%

SMILES | growth inhibition
C=C1C(=O)[C@]23C[C@H]1CC[C@H]2[C@@]12CO[C@@H](O)[C@@H]1C(C)(C)[C@@H](O)C[C@@H]2OC3=O | 8%
N#Cc1ccc([N+](=O)[O-])cc1C#N | -155%
N=C(N)c1ccc(Oc2ccc(Oc3ccc(C(=N)N)cc3)cc2)cc1 | 43%
CCC=Nc1c(O)cc(-c2ccccc2)n(C)c1=O | 36%
COc1ccc(CN2CCCN(Cc3ccc(OC)cc3OC)C2c2cc(Cl)ccc2O)c(OC)c1 | 7%
CCN(CC)c1ccc(/C=C2/C[N+](C)(C)C/C(=C/c3ccc(N(CC)CC)cc3)C2=O)cc1 | -17%
O=P1(Cc2ccccc2)c2ccccc2-c2ccccc21 | -21%
CN(C)CCCNc1cc(O)c2c(c1O)C(=O)c1ccccc1C2=O | 22%
CCCCC#CC(=O)OCCCCC | -2%
CCCCCCN(CCCCCC)CCC(=O)c1ccc2cc(Cl)c3ccccc3c2c1 | 29%
CC(C)C1=C2CCC3(C)C(CCC4C5C6OCC5(CCC6(C)C)CCC43C)C2(C)CC1 (stereo not given) | 22%
O=C(CC(O)(CC(=O)OCc1ccccc1)C(=O)OCc1ccccc1)OCc1ccccc1 | -3%
CCc1c(C)[nH]c2c([N+](=O)[O-])cccc12 | 5%
CSc1ncc2c(n1)-c1ccccc1OC2NC1CC1 (stereo not given) | 24%
CC(C)c1cc(O)c2c(c1O)C1CC3C(C)(C)CCC[C@]23C(=O)O1 (stereo not given in full) | 1%
O=C1C(=O)c2cc(Br)cc([N+](=O)[O-])c2-c2ccc(Br)cc21 | 68%
NSc1ccccn1 | 7%
CCCCCCCCCCCCOC(=O)C[n+]1cccc(C(=O)Nc2ccccc2)c1 | 96% (active)
NC(=S)SCCC(=O)O | -2%
O=C(O)Cc1ccc2c3c(cccc13)CC2 | 44%

Same assay, conditions: S. cerevisiae rad50 strain growth inhibition; at 50.0 µM (retest, dose inferred, filed as 5.0); stronger effect = higher value

SMILES | growth inhibition
CC(=O)Sc1ccc(Br)cc1 | 73% (active)
CC(C)OCc1cccc2ccnc(COC(C)C)c12 | 53%
Nc1ccc2c(c1)C(=O)c1ccccc1-2 | 57%
O=C1Nc2ccc([N+](=O)[O-])c3c([N+](=O)[O-])ccc1c23 | 82% (active)
Cc1ccc(NC(=O)Oc2ccc(C(C)(C)C)cc2Br)cc1NC(=O)Oc1ccc(C(C)(C)C)cc1Br | 26%
O=C1C(Cl)=C(Nc2ccc(S(=O)(=O)O)cc2)C(=O)c2ccccc21 | 99% (active)
N/C(=N\OC(=O)Nc1ccccc1)c1ccccc1 | 51%
O=C1c2ccccc2C(=O)c2cc(N3C(=O)C=CC3=O)ccc21 | 83% (active)
CCCCN=C(c1ccc(O)cc1)c1ccc(OC)cc1O | 20%
Cc1ccc(S(=O)(=O)c2cc(O)c(O)c3ccc(Br)cc23)cc1 | 97% (active)
CC(C)(C)NC(=S)N/N=C/c1cc(Cl)cc(Cl)c1O | 72% (active)
Oc1ccc2c(c1)OCC1c3ccccc3OC21 (stereo not given) | 71% (active)
OCCSC(=S)Nc1ccc(Cl)c(Cl)c1 | 99% (active)
CCCC[N-]CC(O)C[NH-].O=C(O)CC(=O)O.[Pt+2] (stereo not given) | 6%
N=C(N)c1cccc(-c2ccc(-c3ccccc3)o2)c1 | 62%
C#CC(CC(C)C)(CC(C)C)OC(=O)Nc1ccccc1 | 95% (active)
CCCCOc1ccc(-c2c(COC(=O)NC)c(COC(=O)NC)c(C)n2C)cc1 | 94% (active)
O=C(Nc1cccc2ccccc12)OCCCCCCl | 97% (active)
C=CCOc1ccc(/C=N/NC(N)=S)cc1 | 83% (active)
Fc1ccc2[nH]ccc2c1 | 41%

SMILES | growth inhibition
C=C1C(=O)[C@]23C[C@H]1CC[C@H]2[C@@]12CO[C@@H](O)[C@@H]1C(C)(C)[C@@H](O)C[C@@H]2OC3=O | 6%
N#Cc1ccc([N+](=O)[O-])cc1C#N | 97% (active)
N=C(N)c1ccc(Oc2ccc(Oc3ccc(C(=N)N)cc3)cc2)cc1 | 69%
CCC=Nc1c(O)cc(-c2ccccc2)n(C)c1=O | 71% (active)
COc1ccc(CN2CCCN(Cc3ccc(OC)cc3OC)C2c2cc(Cl)ccc2O)c(OC)c1 | 87% (active)
CCN(CC)c1ccc(/C=C2/C[N+](C)(C)C/C(=C/c3ccc(N(CC)CC)cc3)C2=O)cc1 | 95% (active)
O=P1(Cc2ccccc2)c2ccccc2-c2ccccc21 | 99% (active)
CN(C)CCCNc1cc(O)c2c(c1O)C(=O)c1ccccc1C2=O | 98% (active)
CCCCC#CC(=O)OCCCCC | 0%
CCCCCCN(CCCCCC)CCC(=O)c1ccc2cc(Cl)c3ccccc3c2c1 | 90% (active)
CC(C)C1=C2CCC3(C)C(CCC4C5C6OCC5(CCC6(C)C)CCC43C)C2(C)CC1 (stereo not given) | 49%
O=C(CC(O)(CC(=O)OCc1ccccc1)C(=O)OCc1ccccc1)OCc1ccccc1 | -23%
CCc1c(C)[nH]c2c([N+](=O)[O-])cccc12 | 29%
CSc1ncc2c(n1)-c1ccccc1OC2NC1CC1 (stereo not given) | 22%
CC(C)c1cc(O)c2c(c1O)C1CC3C(C)(C)CCC[C@]23C(=O)O1 (stereo not given in full) | 49%
O=C1C(=O)c2cc(Br)cc([N+](=O)[O-])c2-c2ccc(Br)cc21 | 96% (active)
NSc1ccccn1 | 74% (active)
CCCCCCCCCCCCOC(=O)C[n+]1cccc(C(=O)Nc2ccccc2)c1 | 98% (active)
NC(=S)SCCC(=O)O | 4%
O=C(O)Cc1ccc2c3c(cccc13)CC2 | 90% (active)
